15 molecules from PubChem BioAssay can be followed below.

SMILES strings stand for the structures. The source made the active and inactive calls.

A short description of assay [1]: binders of probe aFSTL3 on microarray, primary screen, stem cell growth factor project, biochemical, small-molecule microarray, fluorescence 635/667 (AID 1064).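 Note: measures binding of the biotinylated anti-FSTL3 antibody to printed compounds.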 To be noted: higher = more signal.
Assay [2] in a line: binders from COS7 lysate, DM2A8 probe, primary screen, torsin A project, cell lysate, small-molecule microarray, fluorescence 635/667 (AID 1065). Particulars: higher = more signal, COS7 lysate expressing mutant human TOR1A.
The nature of assay [3]: binders of probe aFGF2 on microarray, primary screen, stem cell growth factor project, biochemical, small-molecule microarray, fluorescence 635/667 (AID 1067).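 Note: measures binding of biotinylated aFGF2 protein to printed compounds on slides; z-score merges feature fluorescence and signal-to-noise across triplicate slides.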 To be noted: higher = more signal.
Assay [4] can be described thus: binders of probe aFGF10 on microarray, primary screen, stem cell growth factor project, biochemical, small-molecule microarray, fluorescence 635/667 (AID 1071).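 Note: score merges 667 nm spot intensity and signal to noise from triplicate slides.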 Particulars: higher = more signal.
The target in assay [5] is Neurogenic locus notch homolog protein 2 (Homo sapiens) (UniProt Q04721). The experiment in a line: Notch2 binders on small-molecule microarrays, primary screen, biochemical, small-molecule microarray, 635 nm fluorescence, stem cell growth factors (AID 1073). Particulars: Notch2 binding, higher = more signal.
Chain of Neurogenic locus notch homolog protein 2 (Homo sapiens) (Q04721 whole entry, looked up, canonical isoform): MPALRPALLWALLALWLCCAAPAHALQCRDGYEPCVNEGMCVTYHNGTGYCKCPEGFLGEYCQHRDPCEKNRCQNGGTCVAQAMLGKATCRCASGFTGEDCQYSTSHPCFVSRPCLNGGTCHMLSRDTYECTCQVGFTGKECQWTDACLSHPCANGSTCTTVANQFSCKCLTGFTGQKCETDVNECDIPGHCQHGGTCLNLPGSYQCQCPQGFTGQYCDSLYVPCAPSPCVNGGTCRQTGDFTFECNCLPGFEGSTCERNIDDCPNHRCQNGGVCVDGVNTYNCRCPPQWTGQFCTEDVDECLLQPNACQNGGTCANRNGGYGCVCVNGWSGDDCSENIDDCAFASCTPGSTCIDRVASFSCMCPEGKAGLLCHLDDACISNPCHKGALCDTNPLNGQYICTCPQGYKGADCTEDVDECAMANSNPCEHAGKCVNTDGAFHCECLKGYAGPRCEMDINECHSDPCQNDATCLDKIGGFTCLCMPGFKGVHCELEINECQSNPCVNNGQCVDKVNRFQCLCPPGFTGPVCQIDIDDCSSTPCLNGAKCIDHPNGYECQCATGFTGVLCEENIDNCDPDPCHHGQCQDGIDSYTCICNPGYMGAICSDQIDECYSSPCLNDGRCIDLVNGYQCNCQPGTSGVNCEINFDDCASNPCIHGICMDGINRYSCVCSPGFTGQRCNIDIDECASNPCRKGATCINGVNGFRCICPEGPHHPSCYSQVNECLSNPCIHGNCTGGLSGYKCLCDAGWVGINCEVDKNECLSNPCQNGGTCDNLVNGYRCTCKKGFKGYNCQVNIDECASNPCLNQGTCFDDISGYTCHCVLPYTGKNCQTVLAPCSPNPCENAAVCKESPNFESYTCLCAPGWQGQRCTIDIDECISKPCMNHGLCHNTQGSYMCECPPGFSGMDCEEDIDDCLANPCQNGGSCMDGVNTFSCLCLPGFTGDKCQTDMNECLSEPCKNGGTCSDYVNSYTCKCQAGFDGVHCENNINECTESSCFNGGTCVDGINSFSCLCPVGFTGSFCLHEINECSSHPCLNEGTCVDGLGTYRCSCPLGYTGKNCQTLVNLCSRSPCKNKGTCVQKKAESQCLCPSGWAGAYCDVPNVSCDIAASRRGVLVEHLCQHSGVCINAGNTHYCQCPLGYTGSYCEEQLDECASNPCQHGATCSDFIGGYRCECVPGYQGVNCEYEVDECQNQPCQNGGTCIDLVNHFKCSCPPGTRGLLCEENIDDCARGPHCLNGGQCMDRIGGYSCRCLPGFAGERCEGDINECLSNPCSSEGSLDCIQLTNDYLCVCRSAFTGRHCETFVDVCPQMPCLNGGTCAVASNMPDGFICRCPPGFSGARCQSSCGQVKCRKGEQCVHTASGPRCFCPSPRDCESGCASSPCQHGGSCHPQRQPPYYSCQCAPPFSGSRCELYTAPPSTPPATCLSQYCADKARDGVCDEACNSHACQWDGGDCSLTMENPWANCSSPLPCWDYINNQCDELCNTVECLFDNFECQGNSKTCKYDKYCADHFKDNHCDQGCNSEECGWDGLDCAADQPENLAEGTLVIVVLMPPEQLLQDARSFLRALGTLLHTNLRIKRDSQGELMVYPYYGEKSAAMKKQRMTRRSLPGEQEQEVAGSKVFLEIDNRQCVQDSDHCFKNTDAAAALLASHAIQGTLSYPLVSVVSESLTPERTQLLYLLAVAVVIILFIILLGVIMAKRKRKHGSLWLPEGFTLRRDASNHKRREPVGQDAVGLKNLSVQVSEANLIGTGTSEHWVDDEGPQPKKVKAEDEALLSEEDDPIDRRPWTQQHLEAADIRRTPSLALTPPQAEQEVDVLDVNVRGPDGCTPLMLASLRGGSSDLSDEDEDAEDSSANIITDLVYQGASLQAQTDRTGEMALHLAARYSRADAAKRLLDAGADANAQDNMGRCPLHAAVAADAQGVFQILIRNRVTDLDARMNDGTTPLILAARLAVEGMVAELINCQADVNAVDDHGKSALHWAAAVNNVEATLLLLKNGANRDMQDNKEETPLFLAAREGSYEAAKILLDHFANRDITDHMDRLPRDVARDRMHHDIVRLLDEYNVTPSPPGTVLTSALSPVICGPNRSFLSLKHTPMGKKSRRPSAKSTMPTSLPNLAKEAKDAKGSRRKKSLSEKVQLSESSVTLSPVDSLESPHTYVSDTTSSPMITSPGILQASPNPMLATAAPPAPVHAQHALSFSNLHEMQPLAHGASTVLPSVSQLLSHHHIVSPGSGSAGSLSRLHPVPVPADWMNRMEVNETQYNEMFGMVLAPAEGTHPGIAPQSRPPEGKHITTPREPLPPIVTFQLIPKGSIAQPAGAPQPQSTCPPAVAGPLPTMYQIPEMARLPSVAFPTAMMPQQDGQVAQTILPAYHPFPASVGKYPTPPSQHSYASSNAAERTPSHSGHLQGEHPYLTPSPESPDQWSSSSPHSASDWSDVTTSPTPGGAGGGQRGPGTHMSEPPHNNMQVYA
For assay [6], the target named is Pro-neuregulin-1, membrane-bound isoform (Homo sapiens) (UniProt Q02297). Description: NRG1 binders on small-molecule microarrays, primary screen, psychiatric disease protein project, biochemical, small-molecule microarray, fluorescence 635/667 (AID 1075).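 Note: score combines 667 nm spot fluorescence with signal to noise.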 To be noted: NRG1 binding, 635 nm fluorescence, higher = more signal.
Chain of Pro-neuregulin-1, membrane-bound isoform (Homo sapiens) (Q02297 whole entry, looked up, the tested form may be a part, canonical isoform): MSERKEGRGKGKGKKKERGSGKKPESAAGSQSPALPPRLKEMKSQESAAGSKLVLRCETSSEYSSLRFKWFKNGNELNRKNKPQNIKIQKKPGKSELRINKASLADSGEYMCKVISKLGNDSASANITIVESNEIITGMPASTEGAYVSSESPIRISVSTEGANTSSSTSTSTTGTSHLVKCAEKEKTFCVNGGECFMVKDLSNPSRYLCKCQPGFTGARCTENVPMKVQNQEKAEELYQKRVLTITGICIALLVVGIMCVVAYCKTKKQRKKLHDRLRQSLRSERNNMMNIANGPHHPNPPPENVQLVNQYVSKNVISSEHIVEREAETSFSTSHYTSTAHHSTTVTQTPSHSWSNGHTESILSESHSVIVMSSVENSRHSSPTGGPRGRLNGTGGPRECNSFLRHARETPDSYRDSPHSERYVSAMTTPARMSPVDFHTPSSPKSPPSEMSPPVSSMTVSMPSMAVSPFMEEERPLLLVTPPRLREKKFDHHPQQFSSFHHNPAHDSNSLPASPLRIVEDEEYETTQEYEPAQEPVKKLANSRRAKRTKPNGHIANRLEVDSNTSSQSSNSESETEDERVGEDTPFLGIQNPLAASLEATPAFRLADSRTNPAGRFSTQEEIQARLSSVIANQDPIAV
The subject of assay [7] is Neuregulin-1 EGF-like domain. The experiment in a line: binders of neuregulin-1 EGF-like domain, primary screen, biochemical, small-molecule microarray, 635 nm fluorescence (AID 1081).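 Note: binding of the protein to compounds printed on small-molecule microarray slides.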 To be noted: small-molecule microarray binding, higher = more signal.
The nature of assay [8]: FRG1 promoter luciferase signal modulators, primary screen, FRG1 inhibition for FSHD, cell-based, C2C12 myotubes, firefly/Renilla luciferase, luminescence (AID 1084). Particulars: higher = more signal, called active from +8 up or from −8 down.
The nature of assay [9]: binders of probe aFST on microarray, primary screen, stem cell growth factor project, biochemical, small-molecule microarray, fluorescence 635/667 (AID 1086).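 Note: score merges 667 nm fluorescence with signal-to-noise of each printed compound spot.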 Particulars: higher = more signal.
Assay [10] can be described thus: binders of probe aHhip on microarray, primary screen, stem cell growth factor project, biochemical, small-molecule microarray, fluorescence 635/667 (AID 1087).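 Note: score merges spot fluorescence at 667nm with spot signal to noise ratio.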 To be noted: higher = more signal.

With `O=C1c2ccccc2[C@@]2(Cc3ccccc3N(CC(F)(F)F)C2=O)[C@H](c2ccc(CO)cc2)N1Cc1ccccc1Cl`, the composite z-score in assay [1] was -0.351; in assay [2], -0.112; in assay [3] it was -0.147; in assay [4], -0.0091; in assay [5], 0.0933; in [6], -0.0415. The composite z-score in [7] was 0.222; in [9], -0.121; in [10], -0.226. The z-score in [8] is -0.163 (inactive).

`CN(C)C(=O)[C@]1(Cc2ccccc2CN=[N+]=[N-])N=C(c2ccc(OCCCO)cc2)O[C@@H]1c1ccccc1CN=[N+]=[N-]`: the composite z-score was -0.0551 in assay [1]; 1.26 in [2]; 0.0858 in assay [3]; 1.18 in assay [4]; 1.43 in assay [5]; 0.559 in [6]. The composite z-score in assay [7] is 1.27; in assay [9], 1.64; in assay [10] it was -0.318. Moreover, the z-score in assay [8] is -1.45 (inactive).

`O=C(c1ccccc1)N1Cc2ccccc2[C@@H]2OC(c3ccc(OCCCO)cc3)=N[C@]2(Cc2ccccc2)C1=O`: the composite z-score in assay [1] was -0.0231; in assay [2], 0.483; in [3], 0.0462; in [4] it was 0.158; in assay [5] it was 0.649; in assay [6] it was 1.32. In addition, the composite z-score in [7] is 1.24; in [9] it was -0.171; in [10], -0.208. Besides, the z-score in [8] is -1.05 (inactive).

Consider `COCCOC(=O)N1C(=O)[C@@]2(c3cc(C#CC4=CCCCC4)ccc31)[C@H](C(=O)Nc1nc3ccccc3s1)[C@H]1C(=O)O[C@H](c3ccccc3)[C@H](c3ccccc3)N1[C@@H]2c1ccccc1OCCO`, for which the composite z-score was 0.346 in assay [1]; 0.189 in assay [2]; 0.0871 in [3]; 0.77 in assay [4]; 1.49 in [5]; 1.15 in assay [6]. The results for the composite z-score in [7], in assay [9] and in [10] were 1.08, 0.965 and 0.463, respectively. Moreover, the z-score in assay [8] was 1.29 (inactive).

Consider `CC(C)(C)OC(=O)CC[C@@]1(C(N)=O)N=C(c2ccc(OCCCO)cc2)O[C@@H]1c1ccccc1`, for which the composite z-score in [1] is 0.0075; in assay [2], 1.93; in assay [3], -0.0399; in assay [4] it was 0.558; in [5], 1.29; in [6], 1.71. The composite z-score in [7] was 1.24; in assay [9] it was 1.05; in assay [10], -0.134. Also, the z-score in [8] was 0.18 (inactive).

On to `CCCCN1CC=CC23O[C@@H]4C=CCOC(=O)[C@@H]4[C@H]2C(=O)N(CCCCCO)[C@@H]3C1=O` (stereo not given in full), for which the composite z-score was 0.219 in assay [1]; -0.726 in [2]; -0.187 in [3]; -0.32 in assay [4]; -0.661 in assay [5]; 0.967 in assay [6]. Moreover, the composite z-score in assay [7] was 1.34; in assay [9], -0.603; in assay [10], -0.21. Moreover, in assay [8], the z-score was -0.333 (inactive).

Take `[N-]=[N+]=NCc1ccccc1[C@@H]1OC(c2ccc(OCCCO)cc2)=N[C@]1(CCS(=O)(=O)c1ccccc1)C(=O)NCc1ccccc1`: the composite z-score was found to be 0.985 in assay [1]; 1.05 in assay [2]; 0.289 in assay [3]; 0.76 in assay [4]; 1.5 in assay [5]; 1.74 in [6]. Moreover, the values for the composite z-score in assay [7], in [9] and in [10] were 1.32, 1.89 and 0.683, respectively. Further, the z-score in assay [8] was -2.83 (inactive).

Take `COc1ccc([Si](C)(C)[C@H]2[C@H](CC(=O)N3CCC[C@H]3CO)O[C@@]3(C(=O)N(Cc4cccc(N5C(=O)c6cccc7cccc5c67)c4)c4ccccc43)[C@@H]2C)cc1`: the composite z-score in assay [1] is -0.354; in assay [2] it was -0.0115; in assay [3] it was 0.0686; in [4], 0.483; in assay [5], 0.818; in [6] it was 1.77. Further, the composite z-score in assay [7] is 0.981; in [9], 0.305; in assay [10], 0.166. Besides, in [8], the z-score was -4.24 (inactive).

Take `CCCC[C@@H]1C[C@H]1[C@@H](NC(=O)c1ccco1)c1ccc(Cl)cc1`: the composite z-score in assay [1] was 0.159; in assay [2], 0.308; in assay [3] it was 0.0296; in [4], 0.0982; in [5] it was 1.22; in assay [6], 1.01. The composite z-score amounted to 1.05 in assay [7], 0.829 in assay [9] and 0.0274 in assay [10]. For the same molecule, in [8], the z-score was -1.51 (inactive).

With `C=CC[C@]12N=C(c3ccc(OCCCO)cc3)O[C@H]1c1ccccc1N(Cc1ccccc1)C2=O`, the composite z-score was 1.67 in assay [1]; 0.473 in assay [2]; -0.0316 in assay [3]; -0.138 in [4]; 0.877 in assay [5]; 0.138 in [6]. Moreover, the composite z-score in assay [7] came to 0.774; in assay [9], 0.625; in [10], 0.0176. Further, in assay [8], the z-score was -2.33 (inactive).

For `O=C1O[C@@H](c2ccccc2)[C@@H](c2ccccc2)N2[C@@H](c3ccc(OCCO)cc3)[C@]3(C(=O)Nc4ccccc43)[C@@H](C(=O)NC[C@H](O)c3ccccc3)[C@H]12`, the composite z-score was -0.0164 in assay [1]; 0.0007 in assay [2]; -0.019 in assay [3]; -0.0455 in assay [4]; 1.27 in assay [5]; 1.24 in assay [6]. For the same molecule, the composite z-score in [7] was 1.26; in assay [9] it was 0.322; in assay [10], -0.145. Besides, the z-score in assay [8] is -2.2 (inactive).

For the molecule `C=CCOC(=O)[C@H]1[C@@H]2C(=O)O[C@@H](c3ccccc3)[C@@H](c3ccccc3)N2[C@@H](c2ccc(OCCOC(=O)[C@H]3C[C@H]4C(=O)N[C@@H](CC(C)C)C(=O)N4[C@H]3c3ccc(O)cc3)cc2)[C@]12C(=O)Nc1ccc(I)cc12`, the composite z-score in [1] was -0.921; in assay [2], 1.1; in assay [3], -0.0355; in [4], 0.69; in assay [5], 0.82; in [6] it was 0.731. In addition, the composite z-score is 1.34 in [7], -0.742 in [9] and -0.263 in assay [10]. For the same molecule, the z-score in [8] is 1.11 (inactive).

As for `CC(=O)N1Cc2ccccc2C[C@@]2(COC(c3ccc(OCCCO)cc3)=N2)C1=O`, the composite z-score in [1] was 1.54; in assay [2], 0.842; in assay [3], 0.235; in assay [4], 0.51; in assay [5], 1.18; in assay [6], 1.4. The composite z-score in assay [7] was 1.07; in [9], 1.83; in assay [10], -0.21. In [8], the z-score was -0.41 (inactive).

For the molecule `COCCOC(=O)N1C(=O)[C@@]2(c3ccccc31)[C@H](c1ccc(O)cc1)N1[C@H](c3ccccc3)[C@H](c3ccccc3)OC(=O)[C@H]1[C@@H]2C(=O)NC[C@H](O)c1ccccc1`, the composite z-score in assay [1] was 0.0147; in assay [2] it was 0.702; in assay [3], -0.0702; in [4] it was 0.157; in [5] it was 0.187; in [6], 1.8. The composite z-score in assay [7] is 1.26; in assay [9] it was 0.118; in [10], 0.0093. Besides, the z-score in [8] was -0.567 (inactive).

For the molecule `[N-]=[N+]=NCc1ccccc1C[C@]1(C(=O)NCC(O)CO)N=C(c2ccc(OCCCO)cc2)O[C@H]1c1ccccc1` (stereo not given in full), the composite z-score in [1] is 0.881; in [2], 0.34; in [3] it was -0.0039; in [4] it was -0.48; in [5], -0.316; in assay [6], 0.958. The results for the composite z-score in assay [7], in [9] and in assay [10] were 0.849, 0.506 and 0.158, respectively. For the same molecule, the z-score in assay [8] was -0.938 (inactive).
